# Measured values from PubChem BioAssay (NCI).
# The panel holds about 79,000 compounds, 15% with a hit somewhere; the sample as a whole holds those more often. Values without a mark were called inactive. Activity calls are given as the source filed them. Cut-off read from the data, not from the text of the source: active = growth inhibition above about 70%; inactive = the rest.
# Key:
# [1] = NCI Yeast Anticancer Drug Screen. Data for the rad52 strain (AID 147);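 note: 0% = growth of vehicle-treated control cultures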; conditions: S. cerevisiae rad52 mutant growth inhibition, stronger effect = higher value
# Summary of the method: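 Measured: yeast growth inhibition. System: strain with a defined DNA damage repair alteration. Reference: vehicle-treated control cultures.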
# [2] = NCI Yeast Anticancer Drug Screen. Data for the wt1 strain (AID 149);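 note: 0% = growth of vehicle-treated wt1 cultures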; conditions: S. cerevisiae wt1 strain (SPY 50644) growth inhibition, stronger effect = higher value
# Summary of the method: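 wt1 strain grown with compound or vehicle; inhibition taken from the growth difference.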
# [3] = NCI Yeast Anticancer Drug Screen. Data for the rad50EPP+ strain (AID 151);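 note: 0% = growth of vehicle-treated control cultures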; conditions: S. cerevisiae rad50 mutant strain, stronger effect = higher value
# Summary of the method: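 One strain with a rad50 alteration (rad50EPP+) was compound-treated, its growth then compared to that of vehicle controls.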
# [4] = NCI Yeast Anticancer Drug Screen. Data for the mgt1 strain (AID 153); conditions: S. cerevisiae mgt1 mutant growth inhibition, stronger effect = higher value
# Summary of the method: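 After exposure of the mgt1 yeast mutant to compound, growth was measured and reported as inhibition compared with vehicle controls.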
# [5] = NCI Yeast Anticancer Drug Screen. Data for the rad50 strain (AID 155);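 note: 0% = growth of vehicle-only cultures of the same strain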; conditions: S. cerevisiae rad50 strain growth inhibition, stronger effect = higher value
# Summary of the method: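 DNA repair mutant yeast, compound exposure, growth read-out; inhibition is taken relative to vehicle.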
# [6] = NCI Yeast Anticancer Drug Screen. Data for the mec2-1 strain (AID 157); conditions: S. cerevisiae mec2-1 strain, stronger effect = higher value
# Summary of the method: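 Test agents were screened against the mec2-1 yeast strain, with defined DNA repair or cell cycle alteration. Growth was scored as inhibition against vehicle-only controls.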
# [7] = NCI Yeast Anticancer Drug Screen. Data for the rad14 strain (AID 159);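 note: 0% = growth of vehicle-treated control cultures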; conditions: S. cerevisiae rad14 strain growth inhibition, stronger effect = higher value
# Summary of the method: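 DNA repair-defective yeast, compound-exposed; % growth inhibition derived by comparison with vehicle-treated controls.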
# [8] = NCI Yeast Anticancer Drug Screen. Data for the sgs1 mgt1 strain (AID 161);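 note: 0% = growth of cultures given vehicle only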; conditions: S. cerevisiae sgs1 mgt1 strain, stronger effect = higher value
# Summary of the method: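 Mutant yeast exposed to compound; growth scored against vehicle-only wells.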
# [9] = NCI Yeast Anticancer Drug Screen. Data for the cln2 rad14 strain (AID 165);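 note: 0% = growth equal to vehicle treated cultures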; conditions: S. cerevisiae cln2 rad14 strain, stronger effect = higher value
# Summary of the method: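 Growth of compound-exposed yeast (cln2 rad14 genotype) measured and expressed as inhibition relative to vehicle.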
# [10] = NCI Yeast Anticancer Drug Screen. Data for the bub3 strain (AID 167); conditions: S. cerevisiae bub3 mutant strain, stronger effect = higher value
# Summary of the method: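 In this screen, a yeast mutant lacking normal mitotic checkpoint function is challenged with compound. Relative growth versus vehicle gives the inhibition value.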
# [11] = NCI Yeast Anticancer Drug Screen. Data for the sgs1 strain (AID 173);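 note: 0% = growth of vehicle-only control cultures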; conditions: S. cerevisiae sgs1 mutant, stronger effect = higher value
# Summary of the method: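 Relative growth inhibition, referenced to vehicle, was determined in a yeast strain with a defined alteration affecting DNA damage repair or cell cycle control after compound exposure.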
# [12] = NCI Yeast Anticancer Drug Screen. Data for the mlh1 rad18 strain (AID 175); conditions: S. cerevisiae mlh1 rad18 strain growth inhibition, stronger effect = higher value
# Summary of the method: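 In this whole-cell yeast screen, a strain with altered DNA damage repair is challenged with compound, and its growth is measured against matched vehicle-treated controls.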
# [13] = NCI Yeast Anticancer Drug Screen. Data for the rad18 strain (AID 177); conditions: S. cerevisiae rad18 mutant growth inhibition, stronger effect = higher value
# Summary of the method: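 Screen uses a yeast strain with a defined lesion in DNA damage repair; compound effect is read as loss of growth compared to untreated vehicle cultures.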
# [14] = NCI Yeast Anticancer Drug Screen. Data for the wt2 strain (AID 169);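 note: 0% = growth of vehicle-treated yeast cultures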; conditions: S. cerevisiae wt2 strain growth inhibition, stronger effect = higher value
# Summary of the method: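 Genetically defined yeast strains from a DNA-repair/cell-cycle panel were used. Compound-exposed yeast growth was measured, and the inhibition was calculated relative to vehicle treatment.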
# [15] = NCI Yeast Anticancer Drug Screen. Data for the mlh1 strain (AID 171);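 note: 0% = growth of vehicle-treated control cultures of the same strain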; conditions: S. cerevisiae mlh1 strain growth inhibition, stronger effect = higher value
# Summary of the method: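 Here the genetically defined yeast mutant is grown with each compound, and the extent to which its growth falls below that of vehicle-exposed cells is reported.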
# [16] = at 5.0 µM (retest, dose inferred, filed as 0.5)
# [17] = at 50.0 µM (retest, dose inferred, filed as 5.0)
smiles,measurement,setting,value
C#CCCCc1ccccc1,growth inhibition,[1]; at 1.2 µM,-67%
same,growth inhibition,[1]; at 3.7 µM,-68%
same,growth inhibition,[1]; at 11.0 µM,-68%
same,growth inhibition,[1]; at 33.0 µM,-43%
same,growth inhibition,[1]; at 100.0 µM,66%
same,growth inhibition,[2]; at 1.2 µM,-29%
same,growth inhibition,[2]; at 3.7 µM,-24%
same,growth inhibition,[2]; at 11.0 µM,-28%
same,growth inhibition,[2]; at 33.0 µM,-9%
same,growth inhibition,[2]; at 100.0 µM,57%
same,growth inhibition,[3]; at 1.2 µM,-65%
same,growth inhibition,[3]; at 3.7 µM,-72%
same,growth inhibition,[3]; at 11.0 µM,-55%
same,growth inhibition,[3]; at 33.0 µM,23%
same,growth inhibition,[3]; at 100.0 µM,67%
same,growth inhibition,[4]; at 1.2 µM,-19%
same,growth inhibition,[4]; at 3.7 µM,-14%
same,growth inhibition,[4]; at 11.0 µM,-7%
same,growth inhibition,[4]; at 33.0 µM,16%
same,growth inhibition,[4]; at 100.0 µM,91% (active)
same,growth inhibition,[5]; at 1.2 µM,-48%
same,growth inhibition,[5]; at 3.7 µM,-45%
same,growth inhibition,[5]; [16],-13%
same,growth inhibition,[5]; at 11.0 µM,-36%
same,growth inhibition,[5]; at 33.0 µM,-24%
same,growth inhibition,[5]; [17],37%
same,growth inhibition,[5]; at 50.0 µM,24.1%
same,growth inhibition,[5]; at 100.0 µM,65%
same,growth inhibition,[6]; at 1.2 µM,-21%
same,growth inhibition,[6]; at 3.7 µM,-12%
same,growth inhibition,[6]; [16],-13%
same,growth inhibition,[6]; at 11.0 µM,-41%
same,growth inhibition,[6]; at 33.0 µM,31%
same,growth inhibition,[6]; [17],18%
same,growth inhibition,[6]; at 50.0 µM,47.4%
same,growth inhibition,[6]; at 100.0 µM,98% (active)
same,growth inhibition,[7]; at 1.2 µM,-36%
same,growth inhibition,[7]; at 3.7 µM,-39%
same,growth inhibition,[7]; at 11.0 µM,-31%
same,growth inhibition,[7]; at 33.0 µM,-17%
same,growth inhibition,[7]; at 100.0 µM,94% (active)
same,growth inhibition,[8]; [16],-9%
same,growth inhibition,[8]; [17],15%
same,growth inhibition,[8]; at 50.0 µM,63.6%
same,growth inhibition,[9]; [16],17%
same,growth inhibition,[9]; [17],37%
same,growth inhibition,[9]; at 50.0 µM,18.1%
same,growth inhibition,[10]; at 1.2 µM,-31%
same,growth inhibition,[10]; at 3.7 µM,-33%
same,growth inhibition,[10]; [16],0%
same,growth inhibition,[10]; at 11.0 µM,-25%
same,growth inhibition,[10]; at 33.0 µM,2%
same,growth inhibition,[10]; [17],79% (active)
same,growth inhibition,[10]; at 50.0 µM,39.9%
same,growth inhibition,[10]; at 100.0 µM,97% (active)
same,growth inhibition,[11]; at 1.2 µM,-48%
same,growth inhibition,[11]; at 3.7 µM,-61%
same,growth inhibition,[11]; at 11.0 µM,-56%
same,growth inhibition,[11]; at 33.0 µM,-12%
same,growth inhibition,[11]; at 100.0 µM,89% (active)
same,growth inhibition,[12]; [16],15%
same,growth inhibition,[12]; [17],70% (active)
same,growth inhibition,[12]; at 50.0 µM,26.7%
same,growth inhibition,[13]; at 1.2 µM,-56%
same,growth inhibition,[13]; at 3.7 µM,-49%
same,growth inhibition,[13]; at 11.0 µM,-58%
same,growth inhibition,[13]; at 33.0 µM,-28%
same,growth inhibition,[13]; at 100.0 µM,65%
CCCCCCCCCCCC(=O)N(C)C,growth inhibition,[1]; at 1.2 µM,-12%
same,growth inhibition,[1]; at 3.7 µM,-6%
same,growth inhibition,[1]; at 11.0 µM,-19%
same,growth inhibition,[1]; at 33.0 µM,30%
same,growth inhibition,[1]; at 100.0 µM,98% (active)
same,growth inhibition,[2]; at 1.2 µM,-15%
same,growth inhibition,[2]; at 3.7 µM,-13%
same,growth inhibition,[2]; at 11.0 µM,-14%
same,growth inhibition,[2]; at 33.0 µM,-14%
same,growth inhibition,[2]; at 100.0 µM,99% (active)
same,growth inhibition,[3]; at 1.2 µM,5%
same,growth inhibition,[3]; at 3.7 µM,18%
same,growth inhibition,[3]; at 11.0 µM,20%
same,growth inhibition,[3]; at 33.0 µM,47%
same,growth inhibition,[3]; at 100.0 µM,90% (active)
same,growth inhibition,[4]; at 1.2 µM,7%
same,growth inhibition,[4]; at 3.7 µM,3%
same,growth inhibition,[4]; at 11.0 µM,18%
same,growth inhibition,[4]; at 33.0 µM,23%
same,growth inhibition,[4]; at 100.0 µM,99% (active)
same,growth inhibition,[5]; at 1.2 µM,-2%
same,growth inhibition,[5]; at 3.7 µM,-5%
same,growth inhibition,[5]; [16],38%
same,growth inhibition,[5]; at 11.0 µM,-18%
same,growth inhibition,[5]; at 33.0 µM,29%
same,growth inhibition,[5]; [17],92% (active)
same,growth inhibition,[5]; at 50.0 µM,90.5% (active)
same,growth inhibition,[5]; at 100.0 µM,98% (active)
same,growth inhibition,[6]; at 1.2 µM,-34%
same,growth inhibition,[6]; at 3.7 µM,-24%
same,growth inhibition,[6]; [16],42%
same,growth inhibition,[6]; at 11.0 µM,-27%
same,growth inhibition,[6]; at 33.0 µM,34%
same,growth inhibition,[6]; [17],96% (active)
same,growth inhibition,[6]; at 50.0 µM,92.7% (active)
same,growth inhibition,[6]; at 100.0 µM,98% (active)
same,growth inhibition,[7]; at 1.2 µM,7%
same,growth inhibition,[7]; at 3.7 µM,2%
same,growth inhibition,[7]; at 11.0 µM,12%
same,growth inhibition,[7]; at 33.0 µM,34%
same,growth inhibition,[7]; at 100.0 µM,99% (active)
same,growth inhibition,[8]; [16],-2%
same,growth inhibition,[8]; [17],98% (active)
same,growth inhibition,[8]; at 50.0 µM,93.2% (active)
same,growth inhibition,[9]; [16],31%
same,growth inhibition,[9]; [17],98% (active)
same,growth inhibition,[9]; at 50.0 µM,91.5% (active)
same,growth inhibition,[10]; at 1.2 µM,3%
same,growth inhibition,[10]; at 3.7 µM,-28%
same,growth inhibition,[10]; [16],-4%
same,growth inhibition,[10]; at 11.0 µM,3%
same,growth inhibition,[10]; at 33.0 µM,18%
same,growth inhibition,[10]; [17],97% (active)
same,growth inhibition,[10]; at 50.0 µM,92% (active)
same,growth inhibition,[10]; at 100.0 µM,98% (active)
same,growth inhibition,[14]; at 1.2 µM,-6%
same,growth inhibition,[14]; at 3.7 µM,-11%
same,growth inhibition,[14]; at 11.0 µM,-11%
same,growth inhibition,[14]; at 33.0 µM,29%
same,growth inhibition,[14]; at 100.0 µM,99% (active)
same,growth inhibition,[15]; at 1.2 µM,-32%
same,growth inhibition,[15]; at 3.7 µM,-35%
same,growth inhibition,[15]; at 11.0 µM,-26%
same,growth inhibition,[15]; at 33.0 µM,-28%
same,growth inhibition,[15]; at 100.0 µM,98% (active)
same,growth inhibition,[11]; at 1.2 µM,-18%
same,growth inhibition,[11]; at 3.7 µM,-8%
same,growth inhibition,[11]; at 11.0 µM,-13%
same,growth inhibition,[11]; at 33.0 µM,34%
same,growth inhibition,[11]; at 100.0 µM,98% (active)
same,growth inhibition,[12]; [16],41%
same,growth inhibition,[12]; [17],94% (active)
same,growth inhibition,[12]; at 50.0 µM,91% (active)
same,growth inhibition,[13]; at 1.2 µM,-9%
same,growth inhibition,[13]; at 3.7 µM,-4%
same,growth inhibition,[13]; at 11.0 µM,-7%
same,growth inhibition,[13]; at 33.0 µM,15%
same,growth inhibition,[13]; at 100.0 µM,98% (active)
Cc1nn(-c2cc(Cl)ccc2[N+](=O)[O-])c(C)c1Cl,growth inhibition,[1]; at 1.2 µM,1%
same,growth inhibition,[1]; at 3.7 µM,3%
same,growth inhibition,[1]; at 11.0 µM,2%
same,growth inhibition,[1]; at 33.0 µM,3%
same,growth inhibition,[1]; at 100.0 µM,2%
same,growth inhibition,[2]; at 1.2 µM,-1%
same,growth inhibition,[2]; at 3.7 µM,-1%
same,growth inhibition,[2]; at 11.0 µM,1%
same,growth inhibition,[2]; at 33.0 µM,-1%
same,growth inhibition,[2]; at 100.0 µM,2%
same,growth inhibition,[3]; at 1.2 µM,4%
same,growth inhibition,[3]; at 3.7 µM,8%
same,growth inhibition,[3]; at 11.0 µM,14%
same,growth inhibition,[3]; at 33.0 µM,19%
same,growth inhibition,[3]; at 100.0 µM,10%
same,growth inhibition,[4]; at 1.2 µM,-2%
same,growth inhibition,[4]; at 3.7 µM,-2%
same,growth inhibition,[4]; at 11.0 µM,4%
same,growth inhibition,[4]; at 33.0 µM,-8%
same,growth inhibition,[4]; at 100.0 µM,7%
same,growth inhibition,[5]; at 1.2 µM,0%
same,growth inhibition,[5]; at 3.7 µM,1%
same,growth inhibition,[5]; [16],-20%
same,growth inhibition,[5]; at 11.0 µM,-16%
same,growth inhibition,[5]; at 33.0 µM,2%
same,growth inhibition,[5]; [17],-9%
same,growth inhibition,[5]; at 50.0 µM,50%
same,growth inhibition,[5]; at 100.0 µM,2%
same,growth inhibition,[6]; at 1.2 µM,7%
same,growth inhibition,[6]; at 3.7 µM,0%
